Unmarked numbers belong to inactive results. Records with an inconclusive call do not appear. The source made the active and inactive calls. Calls follow the shape of the dose curve; as a rule, active = well fitted curve in the direction sought with a large enough effect; inconclusive = small, poorly fitted or top-dose-only effect, or another doubt; inactive = no such curve, though single readings can be large; an effect the other way counts as inactive or inconclusive.

The text below walks through data of PubChem BioAssay (NCATS).

Assay [1] addresses Glutathione peroxidase 1 (Homo sapiens) (UniProt P07203). Nature of the assay: Primary qHTS Assay for Inhibitors of Recombinant Selenoprotein Glutathione Peroxidase 1 (GPX1) (AID 1845191). Also: nearly all actives have a fitted effect of over 65% in size. As to activity, negative = inhibition: % is scaled to controls: 0 for no effect and ±100 for the full control effect. The method, boiled down:
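Recombinant GPX1 (10 nM final) was preincubated with compound for 30 min at room temperature, then reacted with 1 mM GSH, 0.5 mM CHP, 0.5 mM NADPH and 100 nM glutathione reductase; NADPH fluorescence (340/450 nm) was read at 0 and 15 min.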
In general terms: In qHTS, concentration-response curves come from the screen itself.

The target of assay [2] is Phospholipid hydroperoxide glutathione peroxidase GPX4 (Homo sapiens) (UniProt P36969). Kind of assay: Primary qHTS Assay for Inhibitors of Recombinant Selenoprotein Glutathione Peroxidase 4 (GPX4) (AID 1845192). Also: nearly all actives have a fitted effect of over 65% in size. As to activity change, negative = inhibition: series mostly up to about 50 µM; % is scaled to controls: 0 for no effect and ±100 for the full control effect. Summed up: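 GR-coupled readout: 100 nM GR, 1 mM GSH, 0.5 mM NADPH; NADPH fluorescence (ex 340/em 450 nm) read at t=0 and after 15 min RT. GPX4 200 nM, preincubated 30 min with compound; substrate 0.5 mM CHP.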
Phospholipid hydroperoxide glutathione peroxidase GPX4 (Homo sapiens), sequence (P36969 whole entry, looked up): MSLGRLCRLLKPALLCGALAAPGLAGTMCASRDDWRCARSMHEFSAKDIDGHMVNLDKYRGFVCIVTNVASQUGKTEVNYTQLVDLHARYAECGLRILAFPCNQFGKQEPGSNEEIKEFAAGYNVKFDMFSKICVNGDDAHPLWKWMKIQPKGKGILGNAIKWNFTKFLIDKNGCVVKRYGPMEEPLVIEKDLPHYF

For assay [3], the target named is Luciferin 4-monooxygenase (Photinus pyralis) (UniProt P08659). Nature of the assay: Primary firefly luciferase (FLuc) qHTS assay for identification of artifact compounds. (AID 1845220). Also: nearly all actives have a fitted effect of over 60% in size.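 As to activity change, negative = inhibition: series mostly up to about 54 µM; plate controls were DMSO vehicle for no effect and no enzyme for full effect.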 Summed up:
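qHTS, 15 min compound preincubation with substrate (10 uM luciferin, 10 uM ATP) at RT, then 10 nM FLuc; 5 min; luminescence; % inhibition vs no-enzyme/DMSO controls, 4-parameter Hill fit.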

Assay [4] in a line: Primary fluorescence-based thiol-reactive (MSTI) qHTS assay for identification of artifact compounds. (AID 1845221). Also: nearly all actives have a fitted effect of over 65% in size. Also: potency is read from the fitted curve at half-maximal effect.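 As to activity change, negative = thiol reactive: series mostly up to about 54 µM; thiol-reactive compounds lower the probe fluorescence signal.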 The method, boiled down: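 qHTS titration of compound; 4 uM MSTI, PBS pH 7.4, 2% DMSO; 1 h RT, dark; fluorescence 525/598 nm; normalized to Acetyl-MSTI and MSTI; 4-parameter Hill fit.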
The test system of assay [5] is Nanoluciferase (engineered Oplophorus gracilirostris luciferase). Kind of assay: Primary Nanoluciferase (NLuc) qHTS assay for identification of artifact compounds. (AID 1845222).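 Also: series mostly up to about 54 µM; 0% = DMSO and -100% = no enzyme.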 The method, boiled down:
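Luminescence read-out of secreted NLuc in S16 cell conditioned medium (1:55); compounds tested with 15 min RT preincubation, then Nano-Glo substrate 1:100, 5 min. % inhibition vs no-enzyme and DMSO controls, 4-parameter Hill fit.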

Assay [6] is described as follows: Primary redox qHTS assay for identification of artifact compounds. (AID 1845223).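 Also: 0% = DMSO and 100% = reference compound.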 The method, boiled down: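 Amplex Red (25 uM) and HRP (250 mU/mL) in HBSS, with compounds for 15 min, then 250 uM DTT for 30 min, room temperature, dark. Fluorescence 525/598 nm read; normalized to DMSO and 10 uM DA3003; Hill fit.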

Glutathione peroxidase 1 (Homo sapiens), sequence (P07203 whole entry, looked up): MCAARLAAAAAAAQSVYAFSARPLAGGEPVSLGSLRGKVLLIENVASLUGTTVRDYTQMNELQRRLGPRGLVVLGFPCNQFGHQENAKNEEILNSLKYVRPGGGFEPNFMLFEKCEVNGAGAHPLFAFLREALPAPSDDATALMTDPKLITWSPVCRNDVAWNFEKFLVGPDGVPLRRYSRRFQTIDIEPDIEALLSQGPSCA

With `Cc1cccc(-c2[nH]c(Cc3cccc(C(N)=O)c3)nc2-c2ccc3nccnc3c2)n1`, the Potency result in assay [1], in assay [2], in assay [3], in assay [4], in assay [5] and in assay [6] was “inactive” throughout.

Take `CC1CCC2(C=O)C(CO)=CCCC2C1(C)CC(=O)O` (stereo not drawn): the Potency result in assay [1], in assay [2], in assay [3] and in assay [5] was “inactive” throughout. Further, the Potency in assay [4] is 3.36 µM (active).

For `COC1C(=O)CCC2(CO2)C1(O)C1(C)OC1CC=C(C)C` (stereo not drawn), the Potency entry in assay [1], in assay [2], in assay [3] and in assay [5] was “inactive” in each case. In addition, the Potency in assay [4] is 11.9 µM (active).

With `C[C@@H]1O[C@@H](O[C@H]2[C@H](O[C@H]3[C@H](O[C@H]4CC[C@@]5(C)C(CC[C@]6(C)C5CC=C5[C@@H]7CC(C)(C)C[C@@H](O)[C@]7(C)CC[C@]56C)[C@@]4(C)CO)O[C@H](C(=O)O)[C@@H](O)[C@@H]3O)OC[C@H](O)[C@@H]2O)[C@H](O)[C@H](O)[C@H]1O` (stereo partly drawn), the Potency entry in assay [1] and in assay [2] was “inactive” in each case. Besides, in assay [3], the outcome was “inactive [at 11.6 µM]”. Moreover, the activity change, negative = thiol reactive in assay [4] is 129% [at 11.5 µM]. For the same compound, the activity, negative = inhibition in assay [5] was -0.768% [at 11.6 µM]. Further, the redox activity (% of DA3003) in assay [6] was 17.9% [at 11.5 µM].

Consider `C[C@@H]1O[C@@H](O[C@H]2[C@H](OC(=O)[C@]34CCC(C)(C)C[C@H]3C3=CCC5[C@@]6(C)C[C@H](O)[C@H](O[C@@H]7O[C@H](CO)[C@@H](O[C@H]8OC[C@](O)(CO)[C@H]8O)[C@H](O)[C@H]7O)[C@@](C)(CO)C6[C@H](O)C[C@@]5(C)[C@]3(C)C[C@H]4O)OC[C@H](O)[C@@H]2O)[C@H](O)[C@H](O)[C@H]1O[C@@H]1OC[C@@H](O)[C@H](O[C@@H]2OC[C@](O)(CO)[C@H]2O)[C@H]1O` (stereo partly drawn), for which the outcome is “inactive [at 9.52 µM]” in assay [1], “inactive [at 9.73 µM]” in assay [2] and “inactive [at 11.6 µM]” in assay [3]. Besides, the activity change, negative = thiol reactive in assay [4] is 502% [at 11.5 µM]. Also, in assay [5], the activity, negative = inhibition was 3.67% [at 11.6 µM].

As to `O=C(NOCC(O)CO)c1ccc(F)c(F)c1Nc1ccc(I)cc1F` (stereo not drawn), the Potency result in assay [1], in assay [2], in assay [3], in assay [4], in assay [5] and in assay [6] was “inactive” each time.

In the case of `CO[C@H]1C[C@@H]2CC[C@@H](C)[C@@](O)(O2)C(=O)C(=O)N2CCCC[C@H]2C(=O)O[C@H]([C@H](C)C[C@@H]2CC[C@H](n3cnnn3)[C@H](OC)C2)CC(=O)[C@H](C)/C=C(\C)[C@@H](O)[C@@H](OC)C(=O)[C@H](C)C[C@H](C)/C=C/C=C/C=C/1C`, the Potency result in assay [1], in assay [2], in assay [3], in assay [4] and in assay [5] was “inactive” in each case.

For the compound `CC1=C2C(O)C(=O)OC(c3ccoc3)C2(C)CCC1O` (stereo not drawn), the Potency result in assay [1], in assay [2], in assay [3], in assay [4], in assay [5] and in assay [6] was “inactive” throughout.

Take `C/C=C/C=C/C=C/C(=O)OC1C=C(C=O)C(O)(C(=O)O)C2(C)CCCC(C)(C)C12` (stereo not drawn): the Potency entry in assay [1], in assay [2], in assay [3] and in assay [5] was “inactive” in each case. For the same compound, in assay [4], the Potency was 5.82 µM (active).

On to `Cc1cc2c(c(=O)[nH]1)OC(C(O)CC(C)C)O2` (stereo not drawn), for which the Potency result in assay [1], in assay [2], in assay [3], in assay [4] and in assay [5] was “inactive” throughout.

Turning to `COc1c2c(c(C)c3c1C(=O)OC3)O[C@@]1(C)CC(O)C(C(C)(C)O)[C@](C)(CCC(=O)O)[C@H]1C2` (stereo partly drawn), the Potency entry in assay [1], in assay [2], in assay [3], in assay [4], in assay [5] and in assay [6] was “inactive” in each case.

In the case of `COc1cc(O)c2c(c1)C1=C[C@H](O)[C@@H](O)C[C@]1(C)OC2=O`, the Potency entry in assay [1], in assay [2], in assay [3], in assay [4], in assay [5] and in assay [6] was “inactive” in each case.

With `CC1(C)CC[C@]2(C(=O)O[C@@H]3O[C@H](CO)[C@@H](O)[C@H](O)[C@H]3O)CC[C@]3(C)C(=CCC4[C@@]5(C)CC[C@H](O[C@@H]6O[C@H](C(=O)O)[C@@H](O)[C@H](O)[C@H]6O)C(C)(C)C5CC[C@]43C)C2C1` (stereo partly drawn), the Potency result in assay [1] and in assay [2] was “inactive” each time. Besides, the activity change, negative = inhibition in assay [3] was 0.101% [at 11.6 µM]. The activity change, negative = thiol reactive in assay [4] was 258% [at 11.5 µM]. Further, the activity, negative = inhibition in assay [5] is 3.65% [at 11.6 µM]. Also, the redox activity (% of DA3003) in assay [6] was 15.1% [at 11.5 µM].

Consider `COC(=O)N[C@@H](C)CNc1nccc(-c2cn(C(C)C)nc2-c2cc(Cl)cc(NS(C)(=O)=O)c2F)n1`, for which the Potency entry in assay [1], in assay [2], in assay [3], in assay [4] and in assay [5] was “inactive” in each case.

For the compound `CC12CCC(C(OC3OC(COC4OCC(O)(CO)C4O)C(O)C(O)C3O)C1)C(C)(C)O2` (stereo not drawn), the Potency result in assay [1], in assay [2], in assay [3], in assay [4] and in assay [5] was “inactive” each time.

With `CC1CCC2C(C)(C)[C@@H](O)CC[C@]2(C)C12Cc1c(O)cc3c(c1O2)CN(C(CCC(=O)O)C(=O)O)C3=O` (stereo partly drawn), the Potency result in assay [1], in assay [2], in assay [3], in assay [4] and in assay [5] was “inactive” in each case.

Consider `CC1(C)CCC[C@]2(C)[C@H]3CC(=O)O[C@]3(C)CC[C@@H]12`, for which the Potency entry in assay [1], in assay [2], in assay [3], in assay [4], in assay [5] and in assay [6] was “inactive” in each case.
